Inconclusive results are not listed. Where a call stands in place of a potency, no number is given. Values without a mark were called inactive. Active and inactive are the calls of the source. The call rests on the fitted dose curve; in most records, active means well fitted cell-killing curve with a large enough effect in the repeat runs; inconclusive means weak or mixed curves; inactive means flat fitted curve, though single readings scatter.
Assay: qHTS RealTime-Glo MT Cell Viability Assay in HepG2 cells - 32 hour (AID 1224877); further: nearly all actives have a fitted effect of over 55% in size
Details: RealTime-Glo luminescence; series mostly up to 76.8 µM
How it was run: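 HepG2 cells (600/well) were dispensed with RealTime-Glo reagents, incubated 5 h at 37 °C, then treated with compounds in DMSO for up to 40 h. Nonlytic NanoLuc luminescence reflecting viable cells was read at each stated time point.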
Potency means the concentration at half of the fitted maximal effect.

| SMILES | Potency | activity change, negative = cytotoxic |
| --- | --- | --- |
| C#CCOC(C(=O)OCCN(C)C)(c1ccccc1)c1ccccc1 | inactive | – |
| Brc1ccccc1 | inactive | – |
| C[C@]12CC[C@H]3[C@@H](CCC4=CC(=O)CC[C@@H]43)[C@@H]1CC[C@@H]2OC(=O)CCC1CCCCC1 | inactive | – |
| Cn1sc(Cl)cc1=O | inactive | – |
| CC(C)O.CC(C)O.OCCN(CCO)CCO.OCCN(CCO)CCO.[Ti] | inactive | – |
| c1ccoc1 | inactive | – |
| O=C1c2ccccc2C(=O)C1C(=O)C(c1ccccc1)c1ccccc1 | inactive | – |
| NCC(CC(=O)O)c1ccc(Cl)cc1 (stereo not given) | – | -0.345% [at 0.29 µM] |
| CCOS(C)(=O)=O | inactive | – |
| O=C(NCc1cccnc1)Nc1ccc([N+](=O)[O-])cc1 | inactive | – |
| Cc1ccccc1CCl | inactive | – |
| ClCCCCBr | inactive | – |
| COP(=S)(OC)Oc1cc(Cl)c(I)cc1Cl | inactive | – |
| Nc1ccc([N+](=O)[O-])cc1[N+](=O)[O-] | inactive | – |
| CN1C(=O)NC(=O)C(C)(C2=CCCCC2)C1=O (stereo not given) | inactive | – |
| O=C(CBr)Nc1ccc(Cl)cc1C(=O)c1ccccc1F | inactive | – |
| C=CC(=O)OCC(C)O (stereo not given) | inactive | – |
| CC1C(=O)C[C@]2(C(C)C)C[C@H]12 (stereo not given in full) | inactive | – |

| SMILES | Potency | activity change, negative = cytotoxic |
| --- | --- | --- |
| C=CCC1([C@H](C)CCC)C(=O)NC(=O)NC1=O | inactive | – |
| COc1cc(Cl)c(OC)cc1Cl | inactive | – |
| CCCCCCCCCCOC(=O)c1ccccc1C(=O)OCCCCCCCCCC | inactive | – |
| CCCN(CCC)c1c([N+](=O)[O-])cc(S(C)(=O)=O)cc1[N+](=O)[O-] | inactive | – |
| CCc1ccc(C(=O)NN(C(=O)c2cc(C)cc(C)c2)C(C)(C)C)cc1 | inactive | – |
| Clc1cc(Cl)c(Cl)c(Cl)c1 | inactive | – |
| CC(C)(OO)c1ccccc1 | inactive | – |
| Nc1ccc(N=Nc2ccc(-c3ccc(N=Nc4c(S(=O)(=O)O)cc5cc(S(=O)(=O)O)c(N=Nc6ccccc6)c(O)c5c4N)cc3)cc2)c(N)c1 | inactive | – |
| N#Cc1ccc(Cl)cc1 | inactive | – |
| CC(=O)C(C)(C)C | inactive | – |
| C[N+](C)(C)CCCl | inactive | – |
| CN1C[C@H](CNC(=O)OCc2ccccc2)C[C@@H]2c3cccc4c3c(cn4C)C[C@H]21 | 23.9 µM (active) | – |
| CCOP(=S)(OCC)SCSCC | inactive | – |
| O=C(O)COc1ccc(Cl)cc1 | inactive | – |
| ClCc1cccc(Cl)c1 | inactive | – |
| COCC(C)N(C(=O)CCl)c1c(C)csc1C (stereo not given) | inactive | – |
| COC1=CC(=O)O[C@@H](CCc2ccccc2)C1 | inactive | – |

From PubChem BioAssay (Tox21)
